Records with an inconclusive call do not appear. Active and inactive are the calls of the source. Calls follow the shape of the dose curve; as a rule, active = well fitted inhibition curve with a large enough effect; inconclusive = small, poorly fitted or top-dose-only effect, or effect the other way, or another doubt; inactive = no such curve, though single readings can be large or run the other way.
assay: Confirmation Concentration-Response Assay for lipid storage modulators; details: Drosophila S3 cells, lipid droplet BODIPY/CellTracker ratio, 18-24 h; series mostly up to 46.1 µM; also: nearly all actives have a fitted effect of over 80% in size
Text: NIH Molecular Libraries Probe Production Centers Network [MLPCN] NIH Chemical Genomics Center [NCGC] MLPCN Grant: 1 R03 MH085686-01 Assay Submitter (PI): Beller, Mathias; Max-Planck-Institut fur Biophysikalische Chemie NCGC Assay Overview: Storing lipids as a reservoir for energy or the anabolism of elementary metabolites is a common feature of probably all cells and is conserved from bacteria to humans. The universal cellular lipid storage organelle is the so-called lipid storage droplet (LD). Although ubiquitous, LDs share a simple structure composed of a hydrophobic core that harbors the storage lipids, which is shielded by a droplet-specific phospholipid monolayer to which proteins are attached. The current model of LD biogenesis involves an incorporation of the lipid core into the membrane leaflets of the endoplasmic reticulum (ER) followed by a subsequent budding-like maturation of a LD, which ultimately pinches off. Once released, LD volume can increase by localized lipogenesis or fusion of existing droplets. Storage lipids are re-mobilized enzymatically by lipase activity. Lipase regulation in the adipocyte is heavily studied and involves multiple components including catecholamine signaling, the LD-associated proteins Perilipin and comparative gene identification-58 (CGI-58) and at least two lipases named hormone sensitive lipase (HSL) and adipocyte triglyceride lipase (ATGL). LD regulation outside of the adipocyte is poorly understood and only few components are known. However, there is an urgent need to learn more about ectopic fat depots as mislocalized storage of lipids, for example in the liver or muscle, is an eminent health problem associated with insulin resistance or the metabolic syndrome. We developed a laser-scanning cytometer assay to enable 1,536-well screening and combined the results of the small molecules screen with an RNAi database based on lipid storage. Exo1 identified in the primary screen (AID 1519) and several analogs were measured in the lipid storage assay as 24-point concentration-response curves to confirm potency and SAR.
We dispensed 4 uL of cells at 1.25 x 10^6 cells/mL into LoBase Aurora COC 1,536-well plates (black walled, clear bottom) with a bottle-valve solenoid-based dispenser (Aurora) to obtain 5,000 cells/well. Triacsin C (Sigma-Aldrich T-4540), an inhibitor of long-chain fatty acyl CoA synthetase that blocks synthesis of triglycerides, was used as a positive control for lipid under-storage. A total of 23 nL of compound solution of different concentrations were transferred to the assay plates using a Kalypsys pin tool equipped with a 1,536-pin array containing 10-nL slotted pins (FP1S10, 0.457-mm diameter, 50.8 mm long; V&P Scientific). One microliter of oleic acid (400 uM) was added, and the plate was lidded with stainless steel rubber gasket lined lids containing pinholes. After 18-24 h incubation at 24 degree Celsius and 95% humidity, 4 uL of the dyes BODIPY 493/503 (Molecular Probes) and the Cell Tracker Red CMTPX dye (Molecular Probes) were added to the wells to stain lipid droplets and enumerate cell number, respectively. Fluorescence was detected by excitation of the fluorophores with a 488-nm laser on an Acumen Explorer (TTP Lab Tech). The total intensity in channel 1 (500-530 nm) reflected lipid droplet accumulation. Cells were detected using channel 3 (575- 640 nm) with 5-um width and 100-um depth filters. The ratio of the total intensity in PMT channel 1 over total intensity of channel 3 was also calculated. Percent activity was computed relative to an internal control (100% inhibited lipid droplet deposition due to the presence of 20 uM Triacsin C), which was added to 32 wells/plate.
Potency is read from the fitted curve at half-maximal effect.

Compound | Potency
N#Cc1ccsc1NC(=O)CN1CCN(S(=O)(=O)c2ccccc2C(F)(F)F)CC1 | 1.25 µM (active)
CCOc1ccc(CCNC(=O)COC(=O)COc2ccc(Br)cc2)cc1OCC | inactive
Cc1cc(C)c(Cc2c(C)nc3c(C(=O)NCc4ccco4)cnn3c2C)c(C)c1 | 7.05 µM (active)
COCc1ccc(C(=O)NC(C)c2cnn(-c3ccccc3C)c2C)o1 (stereo not given) | 12.5 µM (active)
COc1ccc(CCNC(=O)C(Sc2ccccn2)c2ccccc2)cc1OC (stereo not given) | inactive
CCOc1ccc(CCNC(=O)COC(=O)c2cccc(N(C)C)c2)cc1OCC | 0.396 µM (active)
O=C(COC(=O)c1ccc(CO)cc1)NCc1cccs1 | inactive
CC1=C(C(=O)NC2CCCc3c2cnn3-c2cccc(C)c2C)OCCO1 (stereo not given) | 0.0137 µM (active)
CCN1CCCC1CNC(=O)C(=O)NCCc1ccc(OC)c(OC)c1 (stereo not given) | inactive
Cc1nn(C)c(C)c1CN(Cc1nc(CCC(C)C)no1)C(C)C | 12.5 µM (active)
COc1cc(/C=N/NC(=O)c2ccc(CN3C(=O)c4cccc5cccc3c45)cc2)cc(OC)c1O | 4.99 µM (active)
CC(C)(C)c1ccc(/C=C2\SC(=O)N(CCNC(=O)c3cccc(S(=O)(=O)N4CCOCC4)c3)C2=O)cc1 | 8.88 µM (active)
CCCOc1ccc(Cc2c(Cl)nc(SC)nc2NC)cc1 | 14.1 µM (active)
Cc1ccc(-c2noc(C3CCCN(C(=O)c4ccccc4Br)C3)n2)cc1 (stereo not given) | inactive
CCNC(=O)NC1(C(=O)N2CCC(Cc3ccccc3)CC2)CCCCC1 | inactive
Cc1ccc(NC(=O)CN(C)C(=O)Cn2ncc(Cl)c(Cl)c2=O)cc1 | 28.1 µM (active)
CCCCCCCCCCCCCCCCn1cc[n+](C)c1 | 3.15 µM (active)
CCOC(=O)C1CCN(C(=O)C2(NC(=O)Nc3ccccc3C)CCCCC2)CC1 | 2.5 µM (active)
CCOC(=O)C1CCN(C(=O)C2(NC(=O)Nc3ccccc3Cl)CCCCC2)CC1 | 0.628 µM (active)
CCOC(=O)C1CCN(C(=O)C2(NC(=O)Nc3ccc(F)cc3F)CCCCC2)CC1 | 1.77 µM (active)

Compound | Potency
Cc1cc(C(=O)NC2CCCc3c2cnn3-c2ccccc2F)nc(C)n1 (stereo not given) | 1.41 µM (active)
CC(C)(C)c1cc[n+](C2=C([O-])c3ccccc3C(=O)/C2=N\S(=O)(=O)c2cccs2)cc1 | 28.1 µM (active)
COCCCN1C(=O)c2ccc(C(=O)OCC(=O)NCc3ccccc3OC)cc2C1=O | inactive
CCN(CC(=O)Nc1c(F)cccc1F)C(=O)CCCc1c[nH]c2ccccc12 | 0.628 µM (active)
COc1cccc(/C=C/C(=O)NCCc2ccc(OC)c(OC)c2)c1 | 1.77 µM (active)
COCc1ccc(C(=O)NC2CCCc3c2cnn3-c2cc(C)cc(C)c2)s1 (stereo not given) | 0.0244 µM (active)
CCOc1ccc(CCNC(=O)COC(=O)c2cccc(S(=O)(=O)N3CCCCC3)c2)cc1OCC | inactive
COc1ccc(/C=C(\NC(=O)c2cccs2)C(=O)Nc2ccccc2C)cc1OC | 0.177 µM (active)
COc1ccc(CCNC(=O)COc2ccc(S(=O)(=O)NCC(C)C)cc2Cl)cc1OC | inactive
CCN(CC)C(=O)c1sc2nc(-c3cccs3)cc(-c3cccs3)c2c1N | 7.91 µM (active)
Cc1ccc(S(=O)(=O)N(C)C)cc1NC(=O)COC(=O)c1sc2cc(Cl)ccc2c1Cl | 14.1 µM (active)
Cc1cc(Nc2ccccc2)nc(NCc2ccccc2)n1 | 11.2 µM (active)
CCOc1ccc(CCNC(=O)Cn2cccc2C(=O)c2ccccc2)cc1OCC | 7.91 µM (active)
COc1ccc(OC)c(NC(=O)CSc2ncnc3c2cnn3-c2ccccc2Cl)c1 | 1.77 µM (active)
COc1ccc(CCn2ccc(O)c(Cc3c(F)cccc3Cl)c2=O)cc1OC | 0.434 µM (active)
O=C(Nc1cccc(F)c1)NC1(C(=O)N2CCC(O)CC2)CCCCC1 | inactive
Cc1cnc(NC(=O)CSc2ncc(-c3ccccc3)n2Cc2ccco2)s1 | inactive
COc1ccc(CCNC(=O)CCC(=O)c2cccs2)cc1OC | inactive
S=C(Nc1cc(Cl)ccc1Oc1ccccc1)N1CCN(c2ccccn2)CC1 | 2.5 µM (active)
Cc1cccc(-n2ncc3c2CCCC3NC(=O)Cc2c(C)noc2C)c1C (stereo not given) | 14.1 µM (active)

— PubChem BioAssay AID1569 (National Center for Advancing Translational Sciences (NCATS), 2009)
